# Screens (PubChem BioAssay)
# Shown are actives, neighbours in structure and some others; about 3.5% of the full set was active somewhere.
# GPR151 activ: activators of human GPR151, primary screen, cell-based, PathHunter beta-arrestin, luminescence; G-protein coupled receptor 151 (Homo sapiens), Q8TDV0; PathHunter beta-arrestin GPR151 cells; activation, % at 11.2 µM; actives 1% (n = 650,000); in the data active means activation above about 4.9%;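 further: 0% = median of compound wells and 100% = cells with positive control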
# FBW7 activator: FBW7 E3 ligase activators, primary screen, biochemical, AlphaScreen, human | normalized activity (activation), % at 26.1 µM | AlphaScreen FBW7–phospho-cyclin E peptide binding, activator screen | F-box/WD repeat-containing protein 7 (Homo sapiens), Q969H0 | actives 0.13% (n = 650,000); in the data active means normalized activity above about 1.9%;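 further: purified mutant Fbw7 with reduced substrate affinity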
# MITF primary: MITF inhibitors, primary screen, biochemical, AlphaScreen, human; Microphthalmia-associated transcription factor (Homo sapiens), O75030; AlphaScreen MITF homodimerization, bead proximity signal; inhibition, % at 2.6 µM; actives 0.91% (n = 650,000); AID 1259374, 2018; in the data active means inhibition above about 50%;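 further: 0% = vehicle wells with protein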
# Target sequence (O75030 whole entry, looked up): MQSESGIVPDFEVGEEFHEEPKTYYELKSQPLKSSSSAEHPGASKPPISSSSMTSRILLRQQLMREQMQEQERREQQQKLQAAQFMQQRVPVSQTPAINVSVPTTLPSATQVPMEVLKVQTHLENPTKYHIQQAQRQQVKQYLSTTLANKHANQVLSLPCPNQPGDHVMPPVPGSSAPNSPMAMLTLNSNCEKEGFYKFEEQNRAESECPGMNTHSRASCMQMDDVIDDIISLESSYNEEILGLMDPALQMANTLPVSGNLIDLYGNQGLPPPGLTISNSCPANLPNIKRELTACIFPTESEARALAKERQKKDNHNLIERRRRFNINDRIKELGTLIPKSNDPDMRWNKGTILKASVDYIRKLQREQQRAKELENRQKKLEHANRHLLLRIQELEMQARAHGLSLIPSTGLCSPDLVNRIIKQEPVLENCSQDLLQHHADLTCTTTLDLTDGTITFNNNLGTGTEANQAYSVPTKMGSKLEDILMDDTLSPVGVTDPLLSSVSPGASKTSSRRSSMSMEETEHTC
# TEAD-YAP block: TEAD-YAP interaction inhibition, primary screen, TEAD-YAP interaction inhibitor project, luminescence, HEK-TIYL cells. actives 1.4% (n = 640,000). inhibition, % at 9.12 µM. TEAD-Gal4/YAP UAS-luciferase luminescence; in the data active means inhibition above about 32%;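 further: 0% = median of test compound wells and 100% = reference inhibitor wells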
# MITF confirm: MITF inhibitors, retest of hits, confirmation, biochemical, AlphaScreen, triplicate | shares compounds with MITF primary | AlphaScreen MITF homodimerization, biotin/His-MITF beads | inhibition, % at 2.6 µM | actives 16% (n = 4,700);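 active means inhibition above a cutoff derived from the DMSO control wells, cut at about 28% in these data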;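 further: 0% = MITF dimer wells with DMSO only; inhibitors lower the bead chemiluminescence by keeping MITF from dimerizing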
# AS interf DR: AlphaScreen optical interference compounds, dose response, counter-screen, biochemical, HTS; shares compounds with MITF primary; AID 1259373, 2018; AlphaScreen optical interference counterscreen, cell-free; IC50, µM; actives 6% (n = 480); call rule not given here
# AS interf ctr: AlphaScreen optical interference compounds, counter-screen for MITF inhibitor project, biochemical, triplicate; shares compounds with MITF primary; LysRS AlphaScreen counterscreen, signal interference; inhibition, % at 2.6 µM; actives 7.6% (n = 4,700); AID 1259376, 2018;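 active means inhibition above a cutoff derived from the DMSO control wells, cut at about 30% in these data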
# * hit, by the source's call; . = no result given.
SMILES,GPR151 activ,FBW7 activator,MITF primary,TEAD-YAP block,MITF confirm,AS interf ctr,others
COc1ccc(NC(=O)C2CC(=O)N(Cc3ccc4c(c3)OCO4)C(=Nc3ccccc3)S2)cc1 (stereo not given),1.2,0.0,-9.9,4.7,.,.,
CCC(C)(C)n1nnnc1CN(Cc1ccccc1)Cc1cccs1,-1.2,0.0,75.6*,0.8,6.2,7.8,
COc1ccc(-n2nnnc2C(NCCc2c(C)[nH]c3ccccc23)c2ccc(Cl)cc2Cl)cc1 (stereo not given),1.0,0.0,3.0,2.4,.,.,
Cc1ccsc1/C=N/Nc1nc(=O)[nH]nc1C,-5.7,0.0,60.0*,24.6,34.0*,100.3*,
COCCNC(=O)C(=O)N/N=C/c1cccc(Br)c1,0.6,-0.1,-2.9,-4.2,.,.,
Cc1cc(C)nc(Nc2ccc([N+](=O)[O-])cc2)n1,2.5,0.0,69.0*,-1.2,0.8,14.4,
O=S(=O)(NCC1CCCO1)c1ccc(Cl)c(C(F)(F)F)c1 (stereo not given),0.5,1.0,-5.8,7.4,.,.,
C=CCc1cc(C)ccc1OCCCNCCOC,-1.0,-0.1,57.9*,-1.2,-11.2,-7.0,
CCOc1ccccc1N1CCN(C(=O)C2CCNCC2)CC1,0.4,-0.2,57.9*,6.3,10.7,12.9,
O=C(C1c2ccccc2C(=O)N2CCc3ccccc3C12)N1CCN(c2ccccn2)CC1 (stereo not given),-1.1,0.1,6.4,-11.4,.,.,
O=C(CCl)N1CCc2ccccc2C1,0.6,-0.2,10.3,11.7,.,.,
OCCC1CN(CCCn2cccn2)CCN1Cc1ccccc1F (stereo not given),-1.1,-0.1,9.5,7.3,.,.,
Cc1[nH]c2ccccc2c1SCCNC(=O)c1ccncc1,0.0,-0.1,62.1*,-1.5,4.0,-7.1,
COc1ccc(N2C(=O)C3C4C=CC(C3C2=O)C2C(=O)N(c3ccc(OC)cc3)C(=O)C42)cc1 (stereo not given),1.2,0.2,4.4,10.5,.,.,
S=C(NCc1ccco1)N1CCN(Cc2ccc3c(c2)OCO3)CC1,-0.1,0.0,79.5*,0.2,11.2,22.0,
COc1cccc(-c2ccc(=O)n(CC(=O)Nc3ccc(C(=O)N4CCCC4)cc3)n2)c1,0.6,0.1,0.4,-9.8,.,.,
COCCNCCCCOc1c(Cl)cc(C)cc1Br,-1.0,0.0,41.0,2.4,.,.,
O=c1[nH]cc(N=Cc2ccc([N+](=O)[O-])o2)c(=O)[nH]1,-0.7,-0.5,84.6*,-7.3,63.7*,-20.1,AS interf DR=>6.48
Cc1cc2c(c(=O)[nH]1)C(=O)O/C2=C\c1ccc(C)o1,-0.6,-0.7,54.9*,-0.7,70.3*,6.6,AS interf DR=>6.86
COc1ccc(CN2CCN(S(C)(=O)=O)CC2)cc1,0.8,-0.1,57.2*,19.7,-2.1,-7.6,
COCCCNC(=O)c1ccc(OC(C)=O)cc1,0.1,0.0,-2.5,3.7,.,.,
CCCCN(CC)C(=O)c1cc(C(=O)OC)cc([N+](=O)[O-])c1,0.0,-0.3,2.2,-2.4,.,.,
O=C(O)c1ccc(-n2cccc2)cc1Cl,-0.2,-0.4,79.2*,0.4,74.9*,12.1,AS interf DR=>6.48
COc1cc(CN2CCSCC2)ccc1OCc1ccccc1,1.0,0.1,53.1*,-50.0,14.1,24.4,
Nc1nccc(-c2cnc3nc(C4COc5ccc(C(=O)NCCc6cccnc6)cc5C4)[nH]c3c2)n1 (stereo not given),1.0,1.3,-6.0,-4.8,.,.,
SMILES,GPR151 activ,FBW7 activator,MITF primary,TEAD-YAP block,MITF confirm,AS interf ctr,others
Cc1ccc(S(=O)(=O)Nc2nc(O)c(C3=c4cc([N+](=O)[O-])ccc4=NC3=O)s2)cc1,1.9,0.0,10.6,-1.9,.,.,
CC1CCCCN1C(=O)CC1(c2cccc(F)c2)CC(=O)N(CCN(C)C)C1=O (stereo not given),-0.5,0.0,-29.6,-0.9,.,.,
O=C(NCCSc1ccccc1)c1cccnc1,-0.4,0.2,77.2*,-37.8,-0.6,-2.8,
CC1CCCCC1N1CCN(Cc2ccco2)CC1 (stereo not given),-0.7,0.1,69.4*,4.6,-2.6,5.1,
O=C(Nc1ccc(N2CCOCC2)cc1)NC1CCCCC1,-1.8,-0.2,72.1*,-30.3,-7.7,-4.8,
CCOc1ccc(CN2CCN(C(=O)c3cccc(F)c3)CC2)cc1,0.6,-0.2,54.6*,18.7,10.6,19.2,
CCC(C)NCCCOc1cccc(Br)c1 (stereo not given),-0.2,-0.5,79.7*,2.5,-6.6,10.2,
Cc1nc(-c2coc3cc(O)cc(O)c3c2=O)cs1,-5.4,0.0,-13.1,-34.2,.,.,
O=C(c1ccc(F)cc1)N1CCN(Cc2ccc(Br)cc2)CC1,1.4,0.0,61.6*,11.7,6.7,15.0,
O=C(CN1CCCCCCC1)N/N=C/c1ccc(F)c(Br)c1,-0.8,0.2,57.1*,-9.5,3.3,0.9,
O=C(C1CCN(Cc2ccc(F)cc2)CC1)N1CCN(c2ccccc2)CC1,1.1,0.1,51.6*,-0.4,1.2,14.7,
Cc1nnc(NC(=O)COc2ccc(C(C)(C)CC(C)(C)C)cc2)s1,0.1,-0.1,-11.5,1.8,.,.,
O=C(CN1CCN(C/C=C/c2ccccc2)CC1)N1CCCc2ccccc21,-0.1,-0.3,85.3*,8.7,5.5,10.3,
CN(C)CCN(C)Cc1cccc2ccccc12,0.6,0.1,59.8*,4.0,-0.5,0.8,
COc1ccccc1NC(=S)NCCCn1ccnc1,0.7,-0.1,78.5*,6.2,-0.9,2.0,
Cc1ccc2nc3ccc(N4CCCC4)nn3c(=O)c2c1,0.1,0.0,1.5,-60.4,.,.,
O=[N+]([O-])c1ccc(N2CCN(c3ncnc4sc5c(c34)CCCC5)CC2)cc1,-1.0,-0.2,12.0,0.1,.,.,
CCc1ccccc1NC(=O)CN(C)C(=O)CN(C)Cc1ccccc1OC,-0.2,-0.1,81.0*,-5.8,15.7,14.5,
Fc1ccc(CN2CCN(C3CCN(Cc4ccccc4)CC3)CC2)cc1,0.2,0.0,14.1,8.5,.,.,
CN1CCCN(C(=O)C2CC23CCN(Cc2nc(-c4ccccc4)cs2)CC3)CC1 (stereo not given),-0.3,0.0,6.0,2.6,.,.,
CCN1CCN(c2cc(C)c3ccc(OC)cc3n2)CC1,0.8,-0.2,64.5*,-2.0,1.2,7.3,
O=C(CC(NCc1ccccc1)C(=O)O)Nc1cccc(C(F)(F)F)c1 (stereo not given),3.7,0.2,89.2*,-4.2,8.1,8.4,
CC(C)[C@@H](CO)Nc1ccc2ncc(-c3ccc4ccccc4c3)n2n1,-0.8,-0.3,-22.3,14.4,.,.,
